Measured values reported in the supplement of paper PMC11417369.
Whole data set: some 25,000 sequences, median “ln(normalized median fluorescence intensity)” near 7.1, cut for the highest 2% near 10. This excerpt belongs to a sample that is enriched for the highest values.

The sequences below were run on PfSIP2 AP2 domain 1 (GST-tagged) (assay: gcPBM binding intensity (ln(normalized median fluorescence intensity)); higher = stronger DNA binding).
Summary of the method: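 The highest Masliner-normalised natural-log median intensity across replicate spots of either probe orientation is reported as binding intensity. GST-tagged P. falciparum DNA-binding domains expressed in E. coli were applied for 1 h to an Agilent 4 × 180k array of primer-extended double-stranded 36-bp intergenic genomic probes plus negative controls, and bound protein was detected with Alexa488 anti-GST antibody and scanned at 488 nm.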

First: TTCATATTATAGTGCACACAAAAATATATATATGGT [CACACA_site2855]
Second: AACTCATAGCGGTGTGCACACAAAAAATTAAAAAAA [CACACA_site3033]
The “gcPBM binding intensity (ln)” value of the first is higher: 10.7 for the first, 8.94 for the second.

First: CATATAAAAATATATGCACACAAATAAAAAATTATA [CACACA_site9210]
Second: CTCATAGTTGGGTGCACACAAAAAATTAAAAAAATA [CACACA_site3032]
The “gcPBM binding intensity (ln)” value of the first is lower: 7.29 for the first, 12.3 for the second.

Compared with “TTTTCATATTATAGTGCACACAAAAATATATATATG [CACACA_site8929]”, “TGAATAAATATAAAAGGTACACATATAAATATATAT [XGTACX_site6349]” is lower in “gcPBM binding intensity (ln)” value: 10.8 for the first, 7.11 for the second.

Compared with “TATATATATATAATATGTACATATAATCAACATTTT [XGTACX_site3915]”, “TATTAGTCGAATGATGTACACACATACAAAACATTT [CACACA_site9331]” is lower in “gcPBM binding intensity (ln)” value: 8.68 for the first, 6.96 for the second.

First: TTTTTTTTTTGATGTTGTACATATATATTATATATA [XGTACX_site6377]
Second: TAAAAATAATTTGCATGTACATAGGTCGATGTATTT [XGTACX_site1357]
The “gcPBM binding intensity (ln)” value of the first is higher: 7.17 for the first, 7.08 for the second.

Going from “ATACATATAGGATGCACACATAATTCAAATACAATA [CACACA_site651]” to “ATCTATCATATTTATGCACACAAAAATAATTAATTC [CACACA_site8837]”, the “gcPBM binding intensity (ln)” value falls from 7.73 to 7.35.

Going from “TTTTTTTCTAATTATGCACACATATCAAAATATTCA [CACACA_site8886]” to “TTTTTCTAATTATGCACACATATCAAAATATTCAAT [CACACA_site2749]”, the “gcPBM binding intensity (ln)” value falls from 10.3 to 9.18.

Compared with “CGAAATCATATGTACACACACATATATATATATATA [CACACA_site2151]”, “ATAATATTCGAGTGTGCACACAAACATACATATATA [CACACA_site3396]” is lower in “gcPBM binding intensity (ln)” value: 9.32 for the first, 8.79 for the second.

First: TATATAACCGAGTGCACACACAAAAAAAAAGTGAAC [CACACA_site6806]
Second: AAAATATAATATATTGCACACAAAAAGTGAATTATT [CACACA_site8489]
The “gcPBM binding intensity (ln)” value of the first is higher: 11.1 for the first, 6.95 for the second.

Going from “TATATAATCGAGTGCACACACAAAAAAAAAGTGAAC [CACACA_site1483]” to “ATAATAATAAAGTGAACACACACATATAATATATAT [CACACA_site9378]”, the “gcPBM binding intensity (ln)” value falls from 10.8 to 7.19.

Compared with ACACACAATACAAAAGTGCATATAATAATTAATCAT, “AATAATAAAGTGAACACACACATATAATATATATAT [CACACA_site4143]” is lower in “gcPBM binding intensity (ln)” value: 8.76 for the first, 8.41 for the second.

Compared with “TGTATATAATCGAGTGCACACACAAAAAAAAAGTGA [CACACA_site8417]”, “CTATAATAATAAAGTGAACACACACCGATAATATAT [CACACA_site9377]” is lower in “gcPBM binding intensity (ln)” value: 10.4 for the first, 7.02 for the second.

First: TATAATAATATTTATTGTACAATTAGTTTAATTCAT [XGTACX_site272]
Second: TACAAAAAAGAAGATATTCAAACAAAAACAAAAAAA [CACACA_negctrl_site1126]
The “gcPBM binding intensity (ln)” value of the first is higher: 7.08 for the first, 6.8 for the second.

Compared with “CTCCTCATATAATTTTGTACATAAAAAATTACCATT [XGTACX_site3879]”, “CCCCATATAATGAACACACACACTCCTCATAATTAA [CACACA_site628]” is lower in “gcPBM binding intensity (ln)” value: 7.31 for the first, 7.15 for the second.

First: TAATCATAACTTGATACGCACACGTTATATAAATAA [CACACA_site1579]
Second: ATAAAATAAAATAAATGTACACGAAAAAAAATATTT [XGTACX_site3747]
The “gcPBM binding intensity (ln)” value of the first is lower: 7.02 for the first, 7.25 for the second.

First: TAACAATTAATAAAAGGTACACTTGAATATGCACCA [XGTACX_site2717]
Second: ATGAATAAATTAAAAATGCACACTTTGATGGGTACA [CACACA_site2157]
The “gcPBM binding intensity (ln)” value of the first is higher: 10.5 for the first, 7.46 for the second.

First: TATTATATATATGCACGTACAAAAATAATAAAGGTA [XGTACX_site3506]
Second: TTTAAATACAGACATACACACATACACGCACATATA [CACACA_site6400]
The “gcPBM binding intensity (ln)” value of the first is higher: 7.71 for the first, 7.17 for the second.

Compared with “TTTGAGTGCACATACACACAGACATACATTTAAATA [CACACA_site3403]”, “TAAATTTTTAAATACACACATACACCCATACAGACA [CACACA_site548]” is lower in “gcPBM binding intensity (ln)” value: 11.9 for the first, 7.51 for the second.

First: TTTAAATACAGACATACACACATACACAGACATATA [CACACA_site4460]
Second: TTATACAGATATTTAACACACATTTTATAAAGTGCC [CACACA_site4851]
The “gcPBM binding intensity (ln)” value of the first is higher: 6.97 for the first, 6.87 for the second.

Going from “TTTTTGAGTGCACATACACACAGACATACATTTAAA [CACACA_site5813]” to “TCCTTTTTGAAATGTTGTACTTTTTTTATCTTTCAT [XGTACX_site953]”, the “gcPBM binding intensity (ln)” value falls from 11.5 to 7.12.

Compared with “ATTAACTATCATAACACACACAGTAGACATATTTTT [CACACA_site1822]”, “GATATATAAACATATACACACAAAAACATATTTATA [CACACA_site6734]” is lower in “gcPBM binding intensity (ln)” value: 7.04 for the first, 6.98 for the second.

Compared with “TGAATTATAAATTATAGTACTTTATAATATGAACAT [XGTACX_site2317]”, “TTTTTTTTTTTTTTGGTGCACATAGAAATTCTAAAA [GTGCAC_site9809]” is higher in “gcPBM binding intensity (ln)” value: 6.81 for the first, 11.3 for the second.

Compared with “AGAAAAATTCTAAGAACATGCAAAAAAATAAAAAAA [TGCATGCA_site293]”, “AAAAAAAAAATTTTCGTGCACATAAGAAAATTTAAA [GTGCAC_site9788]” is higher in “gcPBM binding intensity (ln)” value: 6.84 for the first, 9.36 for the second.
